Sampled rows, rich in hits. Any-hit rate of the full collection: about 7.4%.
ELG1 genotox: induces genotoxicity in HEK293T cells with luciferase-tagged ELG1; HEK293T ELG1-luciferase reporter, luminescence, 16 h; AID 504466; Potency, µM (series often up to 46 µM), inactives show at the top dose activity change, positive = activation, usual class: activators; actives 1.3% (n = 330,000); further: % of control where 0% means no effect; nearly all actives have a fitted effect of over 60% in size
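Genotoxicity was scored as increased ELG1-luciferase reporter signal, measured by ONE-Glo luminescence (30 min, room temperature). Compound or vehicle exposure of the HEK293T reporter cells lasted 16 hr at 37°C.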
Rab9 promoter act: Rab9 promoter activation. Potency, µM (doses to about 9.22 µM), for the others: at the highest dose activation, negative = inhibition, usual class: activators. actives 2.8% (n = 320,000). Huh7 Rab9 promoter-luciferase reporter, luminescence, 24 h; further: % of control where 0% means no effect; nearly all actives have a fitted effect of over 60% in size
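Rab9 promoter-driven luciferase in stably transfected Huh7 cells; 1500 cells/well rested 2 h, exposed to compound in DMSO for 24 h at 37 °C, 5% CO2. Luminescence read 10 min after adding luciferase reagent at ambient temperature.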
SMN2 splice up: increases expression of the SMN2 splice variant; HEK293 SMN2-luciferase splicing reporter, luminescence, 30-36 h; Potency, µM (series often up to 46.1 µM), without a hit: at the highest dose activity change, positive = activation, hits mostly activators; actives 2.8% (n = 210,000); AID 1458; further: % of control where 0% means no effect; nearly all actives have a fitted effect of over 55% in size
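HEK293 cells carry an SMN2 minigene-luciferase reporter in which exon 7 inclusion puts luciferase in frame. Cells were seeded at 2000 cells/well, attached for 10-12 hours, then exposed to compounds for 30-36 hours at 37C before ONE-Glo luminescence.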
NPC1 promoter act: NPC1 promoter activation; Huh7 NPC1 promoter luciferase reporter, 24 h; Potency, µM (titrated, usually from 9.22 µM), inactives show at the top dose activation, hits mostly activators; actives 2.4% (n = 320,000); AID 485313; further: % of control where 0% means no effect; nearly all actives have a fitted effect of over 60% in size
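Compounds in DMSO were transferred onto Huh7 NPC1-luciferase reporter cells pre-incubated 2 h; after 24 h at 37 °C, Amplite reagent was dispensed and luminescence recorded 10 min later.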
p53 reactivator: restores transcriptional activity of mutant p53. H1299 p53-A138V BP100-luciferase reporter, luminescence, 24 h. Potency, µM (titrated, usually from 92.2 µM), inactives show at the highest dose activity change, positive = activation, usual class: activators. actives 0.063% (n = 320,000); further: % of control where 0% means no effect; nearly all actives have a fitted effect of over 45% in size
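H1299 (p53-null), stable ts p53-A138V + BP100-Luc; 1000 cells/well, Opti-MEM/10% FBS; cpd 4 pt, 1:5; 24 h, 37 deg C, 5% CO2; detection reagent 10 min RT; luminescence.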
FLuc modulator: firefly luciferase modulation, counter-screen for miR-21 project; purified FLuc, Km substrates, luminescence inhibition; Potency, µM (doses to about 57.5 µM), inactives show at the top dose activity change, negative = inhibition, hits mostly inhibitors; actives 6.9% (n = 360,000); P08659;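 further: plate controls were vehicle for no effect and reference inhibitor for full effect; nearly all actives have a fitted effect of over 55% in size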
Target sequence (P08659 whole entry, looked up): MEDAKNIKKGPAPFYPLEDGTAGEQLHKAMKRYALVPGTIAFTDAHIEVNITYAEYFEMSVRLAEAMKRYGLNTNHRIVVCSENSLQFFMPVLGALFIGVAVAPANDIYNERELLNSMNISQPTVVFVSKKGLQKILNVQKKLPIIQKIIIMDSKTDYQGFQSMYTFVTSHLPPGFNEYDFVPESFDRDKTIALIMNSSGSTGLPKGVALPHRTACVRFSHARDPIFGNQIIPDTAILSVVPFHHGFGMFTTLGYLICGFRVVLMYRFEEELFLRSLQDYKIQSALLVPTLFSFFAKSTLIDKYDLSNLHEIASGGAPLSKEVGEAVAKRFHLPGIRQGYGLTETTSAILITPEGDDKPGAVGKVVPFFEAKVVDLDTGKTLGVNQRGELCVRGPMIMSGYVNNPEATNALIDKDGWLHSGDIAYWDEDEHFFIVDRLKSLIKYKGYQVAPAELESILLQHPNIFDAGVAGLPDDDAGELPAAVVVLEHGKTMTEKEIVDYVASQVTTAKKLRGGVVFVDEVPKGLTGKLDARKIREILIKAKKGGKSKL
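Purified P. pyralis luciferase, 10 nM final, with Km-level 10 uM D-luciferin and 10 uM ATP in 50 mM Tris acetate pH 7.5, 10 mM Mg acetate, 0.01% Tween-20, 0.05% BSA; 6-point qHTS titration about 60 µM downward; luminescence read.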
* marks the source's active call; other numbers are inactive results; ? = inconclusive; / = not tested or not shown; [ ] = remark or other dose. The call rests on the fitted dose curve; in most records, active means well fitted curve in the direction sought with a large enough effect; inconclusive means small, poorly fitted or top-dose-only effect, or another doubt; inactive means no such curve, though single readings can be large; an effect the other way counts as inactive or inconclusive. Potency means the concentration at half of the fitted maximal effect.

SMILES	ELG1 genotox	Rab9 promoter act	SMN2 splice up	NPC1 promoter act	p53 reactivator	FLuc modulator
CCc1ccc(OCc2cnc(Cl)s2)cc1	?	23%	10%	18%	3%	21µM*
O=c1[nH]cnc2scc(C3COc4ccccc4O3)c12 (stereo not given)	5%	17%	-8%	9%	?	?
O=C(O)c1cc2c(ccc3ccccc32)o1	2%	5%	/	1%	22%	17µM*
CC(=O)Nc1sc(NC(=O)c2ccccc2)nc1-c1cccs1	0%	-6%	1%	-1%	-4%	-17%
Cc1cc2c(cc1S(=O)(=O)NCc1ccc(F)cc1)n(C)c(=O)c(=O)n2C	/	/	/	/	/	-4%
O=C(C[n+]1ccc(CCSc2ccc(F)cc2)cc1)c1ccccc1	-2%	-3%	2%	-7%	3%	-11%
COc1ccc(/C=C/C(=O)NC2CCCCC2C)cc1 (stereo not given)	-3%	20%	/	2%	29%	-18%
Cc1csc2nc(-c3cccc(NC(=O)c4c(F)cccc4F)c3)cn12	/	/	/	/	/	21µM*
Clc1cccc(Nc2ncnc3c2nc2n3CCCCC2)c1	/	/	/	/	/	6.7µM*
Nc1c(N=Nc2cccc(Cl)c2)c(=O)[nH]n1-c1ccccc1	5%	25%	21%	14%	-4%	-3%
Clc1ccc(/C=C\c2nccc3c2[nH]c2ccccc23)cc1	17%	21%	10%	27%	17%	3.8µM*
Cc1ccc2cc3cc(C(=O)NC4CC4)oc3nc2c1	?	2.5µM*	/	4µM*	?	11µM*
COc1ccccc1Cc1nc2ccccc2nc1SCC(=O)N(C)c1ccc(F)cc1	/	/	/	/	/	-9%
Cc1cccc(C)c1NC(=S)/N=C/N(C)C	0%	-3%	-7%	-7%	7%	1%
CCN(CC)CCN(Cc1cc2cc3c(cc2[nH]c1=O)OCO3)C(=S)NC	1%	-5%	/	0%	13%	1%
COc1cccc(CNC(=O)CCn2cnc3ccccc3c2=O)c1	/	/	/	/	/	-8%
O=C(NC1CCCCC1)c1cc2c(Cl)nc3ccccc3c2s1	/	/	2%	/	/	-2%
CC(C)(C)c1ccc(-c2nc(N)nc(N)n2)cc1	?	?	/	?	5%	2.1µM*
CCCOc1ccc(C2Nc3cccc4cccc(c34)N2)cc1	4%	4%	/	20%	11%	11µM*
COc1cc(OC)c(C(=O)O/N=C(\N)c2ccc(C)cc2)cc1OC	0%	3%	/	-2%	17%	?
Oc1ccccc1/C=C/c1noc(-c2ccccc2O)n1	5.8µM*	14%	?	?	12%	1.9µM*
Cc1cccc(-n2c(C)cc(/C=N\NC(=O)c3ccco3)c2C)c1	?	1.1µM*	13%	?	1%	9.5µM*
O=[N+]([O-])c1ccc(N2CCN(c3nc(-c4ccc(Cl)cc4)cs3)CC2)cc1	-11%	-9%	-46%	-1%	3%	6%
N#C/C(=C\c1ccccc1O)C(=O)Nc1cccnc1	?	1.6µM*	/	2.8µM*	3%	3µM*
N#C/C(=C\c1c(Oc2ccc(Br)cc2)nc2ccccn2c1=O)c1nc2ccccc2s1	/	/	19%	/	/	-17%
SMILES	ELG1 genotox	Rab9 promoter act	SMN2 splice up	NPC1 promoter act	p53 reactivator	FLuc modulator
CCCC(=O)c1ccc(N2CCC(C)CC2)c(F)c1	?	25%	?	2%	?	9.5µM*
CCOc1ccc(-c2cc(C(=O)NCCCN3CCN(CC)CC3)c3ccccc3n2)cc1	9%	17%	7%	15%	8%	8.5µM*
COC(=O)c1ccc(COc2ccccc2OC)o1	6%	4%	/	1%	3%	?
Cn1c(SCC(=O)c2ccccc2)nnc1-c1cnccn1	?	3.2µM*	24%	?	?	?
COC(=O)c1cc2sc(Cl)cc2n1Cc1c(C)cc(C)cc1C	/	/	12%	/	/	-3%
Cc1ccc(NC(=O)CCCc2ccccc2)nc1	?	4µM*	16µM*	?	2%	17µM*
C=CCc1ccc(OCCCCOc2ccc(C(=O)O)cc2)c(OC)c1	0%	2%	18%	-4%	15%	13µM*
C(=Nc1ccc(N2CCOCC2)cc1)c1c[nH]c2ccccc12	10%	24%	/	5%	12%	?
COc1cc2ccccc2cc1C(=O)NC1CCCC1	10%	/	/	/	?	/
O=C(CCNS(=O)(=O)c1ccc(Br)s1)Nc1ccc(Br)cc1	/	/	7%	/	/	?
O=C(Nc1ccc(F)cc1)Nc1ccc2c(c1)OCO2	1%	-5%	/	8%	-1%	3%
CCC(=O)OCN1C(=O)C=CC1=O	/	/	-9%[9.22 µM]	/	/	/
CN=c1scc(C)n1/N=C/c1ccc2c(c1)OCO2	0.65µM*	0.35µM*	4.5µM*	0.71µM*	?	1.3µM*
O=C(Nc1ccc(Cl)cc1)Nc1ccc2c(c1)OCO2	4.1µM*	1.8µM*	/	1.1µM*	?	2.1µM*
COc1cc(OC)c(OC)cc1/C=N/NC(=O)c1ccc2nc[nH]c2c1	-3%	4%	/	-1%	-2%	11µM*
COc1ccc2oc(C(=O)NCC3CCCO3)c(C)c2c1 (stereo not given)	?	4µM*	/	?	-6%	13µM*
CCCn1nnc(NC(=O)c2cccc(OCC)c2)n1	18µM*	?	18µM*	?	?	17µM*
COc1ccc(O)c(/C=C(\C#N)C(=O)Nc2ccccn2)c1	17%	-2%	/	-2%	10%	2.4µM*
Cc1ccn2c(=O)c(NC(=O)c3cccc([N+](=O)[O-])c3C)c(C)nc2c1	/	/	/	/	/	-4%
COc1ccccc1C(=O)Nc1nnc(SCC(=O)NC2CCCC2)s1	2.3µM*	/	/	0.63µM*	25%	4.8µM*
CN1c2ccccc2C(=O)/C(=C\Nc2ncccn2)S1(=O)=O	0%	-5%	/	1%	-2%	-2%
Cc1cc(Nc2ccccc2)nn1C(=O)c1ccc(Cl)cc1	?	13%	-14%	-4%	11%	9.5µM*
COC(=O)[C@@]1(Cc2ccc(OC)cc2)[C@H]2c3cc(C(=O)N(C)C)n(Cc4ccc(Cl)c(C(F)(F)F)c4)c3C[C@H]2CN1C(=O)c1ccccc1	/	/	-35%	/	/	/
Cc1nn(-c2ccc(N3CCCCC3)nn2)c(C)c1CCC(=O)Nc1ccc(F)c(F)c1	1%	2.5µM*	/	2.5µM*	?	5.4µM*
O=C(Nc1ccc2nsnc2c1)c1ccc2c(c1)OCO2	1.2µM*	0.45µM*	5.6µM*	0.63µM*	/	1.3µM*

Screening data from PubChem.
